From PubChem
RecA splice inh: blocks M. tuberculosis RecA intein splicing; P9WHJ3; cell-free RecA intein splicing, fluorescence; inhibition, % (no concentration beside the values); 290,000 tested, 0.75% active; AID 2221; in the data active = inhibition above about 30%
Mtb bLac sens: beta-lactam sensitization of Mtb H37Rv; inhibition, % at 25 µM; M. tuberculosis H37Rv growth with meropenem, percent inhibition; 330,000 tested, 0.27% active; call rule not given here;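 also: growth measured after seven days incubation then overnight dye step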
GDH-TPI counter-1: counter-screen for M. tuberculosis FBA inhibitors: GDH-TPI coupled enzymes; inhibition, % at 4.8 µM; 360,000 tested, 1.2% active; GDH-TPI coupled enzyme counterscreen, NADH absorbance; in the data active = inhibition above about 30%
Rv3671c protease: inhibits the M. tuberculosis serine protease Rv3671c; inhibition, % at 5.96 µM; P9WHR9; 320,000 tested, 0.048% active; AID 2606; in the data active = inhibition above about 38%;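 also: extracellular domain of Rv3671c used as enzyme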
Target sequence (P9WHR9 whole entry, looked up, the tested form may be a part): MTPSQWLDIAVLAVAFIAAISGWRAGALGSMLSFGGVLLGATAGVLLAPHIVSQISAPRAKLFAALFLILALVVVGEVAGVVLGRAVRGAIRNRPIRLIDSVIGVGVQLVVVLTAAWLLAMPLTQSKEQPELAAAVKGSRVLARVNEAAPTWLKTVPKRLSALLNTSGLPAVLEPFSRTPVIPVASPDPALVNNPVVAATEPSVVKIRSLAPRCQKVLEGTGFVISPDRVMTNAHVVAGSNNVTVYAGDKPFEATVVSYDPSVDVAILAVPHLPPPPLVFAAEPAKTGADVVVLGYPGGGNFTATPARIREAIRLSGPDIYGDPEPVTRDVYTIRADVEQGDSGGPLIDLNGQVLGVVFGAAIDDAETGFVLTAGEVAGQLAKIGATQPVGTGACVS
UGM FP inh: blocks M. tuberculosis UGM enzyme. AID 504406. purified UGM, fluorescence polarization probe displacement. inhibition, % at 10 µM. P9WIQ1. 320,000 tested, 0.06% active; in the data active = inhibition above about 10%, passing the limit was not always enough
Mtb FBA inh: inhibits M. tuberculosis FBA enzyme. P9WQA3. inhibition, % at 1 µM. AID 588726. purified M. tuberculosis FBA, fluorescence read-out. 360,000 tested, 2.3% active
Mtb FBA inh conf: confirmation of M. tuberculosis fructose-bisphosphate aldolase inhibitors | purified M. tuberculosis FBA, fluorescence read-out | 5,600 tested, 78% active | inhibition, % at 1 µM | AID 651616 | shares compounds with Mtb FBA inh
GDH-TPI counter-2: counter-screen for M. tuberculosis FBA inhibitors: GDH-TPI coupled enzyme inhibition. shares compounds with Mtb FBA inh. GDH-TPI coupled enzyme counterscreen, fluorescence. inhibition, % at 1 µM. 5,600 tested, 81% active. AID 652141; in the data active = inhibition above about 10%
Each line names hits and unclear results; the compound was inactive in the other large screens (follow-up assays come after a bar, where shown). Compounds with a hit are over-represented: about 4% of the library has one in this group of screens. Rule as the data show it, unless noted: active = inhibition above about 27%; inactive = the rest.

CCc1noc(C)c1C(=O)NCCN1C(=O)S/C(=C\c2ccccc2F)C1=O	none (no result: RecA splice inh, Mtb bLac sens, Rv3671c protease, UGM FP inh)
COc1ccc(-n2cc(CN[C@H]3CCCCNC3=O)c(-c3cccc(F)c3)n2)cc1	Mtb FBA inh 56.6 | Mtb FBA inh conf inactive | GDH-TPI counter-2 inactive
CC(NS(=O)(=O)OCC(Cl)(Cl)Cl)c1ccc(Br)cc1 (stereo unspecified)	none
Cn1c(-c2ccc(C=O)s2)nc2c3ccccc3c3ccccc3c21	Mtb FBA inh 53.1 | Mtb FBA inh conf 36.7 | GDH-TPI counter-2 37.2
CCCCCC(=O)Nc1ccc2oc(-c3cccnc3)nc2c1	Mtb FBA inh 84 | Mtb FBA inh conf 47 | GDH-TPI counter-2 44
COc1ccc(N2CCN(C(=O)C3COc4ccccc4O3)CC2)cc1 (stereo unspecified)	none
CC(Oc1coc(CN2CCN(C(=O)c3ccco3)CC2)cc1=O)c1ccccc1 (stereo unspecified)	none
COc1ccc(CNC(=O)C/C(C)=N/NC(=O)c2ccc(OC)cc2OC)cc1	none
O=c1cc(-c2cccs2)oc2ccc(Cl)cc12	GDH-TPI counter-1 37.6, Mtb FBA inh 37.8 | Mtb FBA inh conf 155.8 | GDH-TPI counter-2 119.5
CCOCCCNC(=O)c1oc2ccc3c(c2c1C)C(O)CC(C)(C)O3 (stereo unspecified)	Mtb FBA inh 33 (no result: Rv3671c protease) | Mtb FBA inh conf 35 | GDH-TPI counter-2 25
O=C(Nc1ccc(F)cc1)c1ccc2[nH]c(=O)c(=O)[nH]c2c1	none
CCO[C@H]1c2c(ccc3ccc(=O)oc23)OC(C)(C)[C@@H]1O	Mtb FBA inh 59.2 (no result: RecA splice inh) | Mtb FBA inh conf 136.6 | GDH-TPI counter-2 95.7
N#C/C(=N\Nc1ccc(F)cc1)C(=N)N1CCCCCC1	none
Cc1cccc(S(=O)(=O)c2c(N)n(Cc3ccco3)c3nc4ccccc4nc23)c1	Mtb FBA inh 101 | Mtb FBA inh conf 76 | GDH-TPI counter-2 61
c1csc(-c2cnc3ccccc3n2)c1	Mtb FBA inh 63 | Mtb FBA inh conf inactive | GDH-TPI counter-2 inactive
CC1(C(=O)NC2CCCCC2)CCC(=O)N1CC(F)(F)F (stereo unspecified)	none (no result: RecA splice inh, Mtb bLac sens, GDH-TPI counter-1, Rv3671c protease, UGM FP inh)
O=C(Nc1ccc2c(c1)OCCO2)C(c1cc2ccccc2o1)N1CCN(C/C=C/c2ccccc2)CC1 (stereo unspecified)	none (no result: RecA splice inh, Mtb bLac sens, GDH-TPI counter-1, Rv3671c protease, UGM FP inh)
O=C(O)c1ccccc1NCc1cccnc1	none
O=C1C=C(Nc2ccc(O)cc2)CC(c2ccco2)C1 (stereo unspecified)	none
NC(=O)Cc1ccc(OCc2nn[nH]n2)cc1	none (no result: RecA splice inh, Mtb bLac sens, Rv3671c protease, UGM FP inh)
CC(=O)c1cc2ccccc2oc1=O	none (no result: RecA splice inh)
COc1ccc(C2Nc3ccccc3C(=O)N2C2CCCCC2)cc1 (stereo unspecified)	Mtb FBA inh 85.2 | Mtb FBA inh conf inactive | GDH-TPI counter-2 inactive
COc1ccc(COC(=O)C2CCN(C(=O)c3ccc(Cl)cc3)CC2)cc1F	none (no result: RecA splice inh)
C=C(C)COc1ccc2c(C)c(CC(=O)OC)c(=O)oc2c1C	Mtb FBA inh 89 (no result: RecA splice inh) | Mtb FBA inh conf 76 | GDH-TPI counter-2 62
COc1ccc2c(c1)cc(C(=O)N[C@@H](CCSC)C(=O)N1CCC[C@H]1C(=O)O)n2C	Mtb FBA inh 111.1 (no result: RecA splice inh) | Mtb FBA inh conf inactive | GDH-TPI counter-2 inactive
COC(=O)[C@H](CCSC)NC(=O)Cn1cc(C)c(=O)[nH]c1=O	none (no result: RecA splice inh, Mtb bLac sens, Rv3671c protease, UGM FP inh)
CCOc1ccccc1-c1cc(C(=O)N/N=C/c2ccc3c(c2)OCO3)c2ccccc2n1	Mtb FBA inh 66 (no result: RecA splice inh, Mtb bLac sens, Rv3671c protease, UGM FP inh) | Mtb FBA inh conf active | GDH-TPI counter-2 active
C=CCNc1nc2ccccc2nc1NS(=O)(=O)c1cccs1	none
O=C1CN(C(=O)c2ccc(Cl)c(S(=O)(=O)N3CCc4ccccc43)c2)c2ccccc2N1	none
CC1=C(C(=O)Nc2ccccc2C(=O)NC2CCC(C)CC2)SCCO1 (stereo unspecified)	Mtb FBA inh 37.4 | Mtb FBA inh conf inactive | GDH-TPI counter-2 17.1
CN(C)C1=NCCN1CC1CCCCC1	none (no result: RecA splice inh)
O=C(Nc1ccccc1)c1cc(C2COCCN2C(=O)C2CC2)on1 (stereo unspecified)	none (no result: RecA splice inh, Mtb bLac sens, Rv3671c protease, UGM FP inh)
O=C(OCC#CCSc1nnc(-c2cccc3ccccc23)o1)c1cccc2[nH]ccc12	Mtb FBA inh 35.9 (no result: RecA splice inh) | Mtb FBA inh conf 63.6 | GDH-TPI counter-2 50.9
COc1ccc(-c2cc(=O)oc3cc(OCC(=O)NCC(O)c4ccccc4)ccc23)cc1 (stereo unspecified)	none
Cc1cccc(NC(=O)C2C3C=CC(O3)C2C(=O)O)c1 (stereo unspecified)	none (no result: GDH-TPI counter-1, Mtb FBA inh)
Cc1ccc(S(=O)(=O)N(C)C)cc1NC(=O)C1CCCCN1S(=O)(=O)c1ccccc1 (stereo unspecified)	Mtb FBA inh 105.7 (no result: RecA splice inh) | Mtb FBA inh conf 132.0 | GDH-TPI counter-2 108.3
CCc1cc(=O)oc2cc(C)cc(OC(C)C(=O)NCc3ccccn3)c12 (stereo unspecified)	Mtb FBA inh 50 | Mtb FBA inh conf 66 | GDH-TPI counter-2 48
COC(=O)c1cc(COc2ccc3c4c(c(=O)oc3c2)CCCC4)c(C)o1	none
COc1cc2[nH]c3c(=O)n(CCN4CCOCC4)cnc3c2cc1OC	Mtb FBA inh 60 | Mtb FBA inh conf active | GDH-TPI counter-2 active
CC(C)CNC(=O)c1cc2nc(C3CC3)cc(C(F)(F)F)n2n1	Mtb FBA inh 79.0 | Mtb FBA inh conf 62.0 | GDH-TPI counter-2 60.7
CC(OC(=O)C1=COCCO1)C(=O)Nc1ncc(Cl)cc1Cl (stereo unspecified)	none (no result: RecA splice inh, Mtb bLac sens, Rv3671c protease, UGM FP inh)
NS(=O)(=O)c1ccc(NC(=O)COC(=O)Cn2cnc3ccccc3c2=O)cc1	none (no result: RecA splice inh)
CCCCn1nc2cc(C(=O)NCc3ccc(C(F)(F)F)cc3C(F)(F)F)ccc2c1OCC	none
Cc1ccc(NC(=O)CN2C(=O)C(=O)N(C3CCCC3)C2=O)c(Cl)c1	none (no result: RecA splice inh)
CC(C)Cn1c(N)c(C(=O)NCCN2CCOCC2)c2nc3ccccc3nc21	Mtb FBA inh 110.0 | Mtb FBA inh conf 76.8 | GDH-TPI counter-2 73.0
CCCOc1ccc(-c2nc(C#N)c(NCCCn3ccnc3)o2)cc1	Mtb FBA inh 105.0 | Mtb FBA inh conf 105.3 | GDH-TPI counter-2 80.8
CCC(CO)Nc1ccn2nc(-c3cc(OC)c(OC)c(OC)c3)cc2n1 (stereo unspecified)	Mtb FBA inh 32.3 (no result: RecA splice inh, Mtb bLac sens, Rv3671c protease, UGM FP inh) | Mtb FBA inh conf inactive | GDH-TPI counter-2 inactive
CCCc1ccc(-c2cc(C(=O)N/N=C/c3ccc([N+](=O)[O-])o3)c3ccccc3n2)cc1	none
